Targets with a hit are over-represented here; the source holds about 8,800 in all. About 0.5% of all pairs of compound and target were hits. Unmarked numbers belong to inactive results.

Common to all, as to assay: log2 fold change, soluble protein after heating vs DMSO (PISA); higher = thermal stabilisation; K562 lysate, 10 uM; active = over 0.2 and 3.5 SD of the protein, either way, in both replicates (recomputed)
Compound in test [1]: C1=CC=C(C=C1)[C@H](COC2=CC3=C(C=C2)NC(=O)N3)NC(=O)C4=CC=CN(C4=O)CC5=CC(=C(C=C5)F)F
Summed up:
(§1)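 To prepare the extract, K562 pellets were dounce-homogenised in PBS pH 7.4 with 1 mM MgCl2, giving crude material at 1 mg/mL protein. This was treated with 10 μM compound for 30 min, then heated in aliquots for 3 min over 48°C-58°C before pooling and addition of NP-40 to 0.5% at 4°C. Centrifugation at 21,000xg for 90 min left soluble protein in the supernatant, which TMTpro 16plex LC-MS/MS quantified with equalised channel sums. Results are log-two fold changes in thermal stability compared with solvent controls, from duplicates.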

Compound in test [2]: CC1=C(SC2=C1C(=N[C@H](C3=NN=C(N32)C)CC(=O)N)C4=CC=C(C=C4)Cl)C
The method, boiled down: as §1

Compound in test [3]: c1ccc([C@@H]2C[C@H]2NC2CCNCC2)cc1
The method, boiled down: as §1

Compound in test [4]: CC1=C2C(=CC=C1)N=C(N(C2=O)C3=CC=CC=C3C)CN4C=NC5=C(N=CN=C54)N
The method, boiled down: as §1

Compound in test [5]: Cc1sc2c(c1C)C(c1ccc(Cl)cc1)=N[C@@H](CC(=O)OC(C)(C)C)c1nnc(C)n1-2
Summed up:
as §1

Chain of UniProt Q86UV5 (Q86UV5 whole entry, looked up): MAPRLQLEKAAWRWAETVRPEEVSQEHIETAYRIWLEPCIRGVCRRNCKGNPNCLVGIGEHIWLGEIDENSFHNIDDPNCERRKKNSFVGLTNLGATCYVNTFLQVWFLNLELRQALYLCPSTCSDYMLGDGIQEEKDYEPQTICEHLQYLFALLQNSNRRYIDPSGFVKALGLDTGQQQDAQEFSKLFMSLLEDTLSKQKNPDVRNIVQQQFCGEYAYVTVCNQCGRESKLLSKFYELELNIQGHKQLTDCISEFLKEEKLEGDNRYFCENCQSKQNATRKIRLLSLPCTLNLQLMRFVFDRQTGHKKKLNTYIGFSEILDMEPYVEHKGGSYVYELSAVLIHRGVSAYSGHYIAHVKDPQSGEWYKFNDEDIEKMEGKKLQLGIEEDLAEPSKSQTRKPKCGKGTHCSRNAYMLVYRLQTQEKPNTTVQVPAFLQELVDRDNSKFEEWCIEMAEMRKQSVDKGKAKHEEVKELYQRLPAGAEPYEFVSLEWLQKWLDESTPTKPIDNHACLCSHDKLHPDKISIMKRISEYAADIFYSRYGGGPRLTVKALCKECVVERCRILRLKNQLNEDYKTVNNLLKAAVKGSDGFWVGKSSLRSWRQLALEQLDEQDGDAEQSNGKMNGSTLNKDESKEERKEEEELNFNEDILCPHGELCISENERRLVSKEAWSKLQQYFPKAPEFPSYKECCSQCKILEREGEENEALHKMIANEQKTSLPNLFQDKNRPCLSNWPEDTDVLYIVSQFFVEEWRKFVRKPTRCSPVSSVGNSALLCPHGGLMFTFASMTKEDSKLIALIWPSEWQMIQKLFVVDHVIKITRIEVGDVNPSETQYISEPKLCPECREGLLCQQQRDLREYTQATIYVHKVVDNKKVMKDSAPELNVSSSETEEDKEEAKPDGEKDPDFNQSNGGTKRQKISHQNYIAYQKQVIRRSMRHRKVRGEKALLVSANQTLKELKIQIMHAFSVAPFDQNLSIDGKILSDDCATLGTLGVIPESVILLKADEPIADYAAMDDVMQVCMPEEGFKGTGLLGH
Chain of UniProt P46939 (P46939 whole entry, looked up): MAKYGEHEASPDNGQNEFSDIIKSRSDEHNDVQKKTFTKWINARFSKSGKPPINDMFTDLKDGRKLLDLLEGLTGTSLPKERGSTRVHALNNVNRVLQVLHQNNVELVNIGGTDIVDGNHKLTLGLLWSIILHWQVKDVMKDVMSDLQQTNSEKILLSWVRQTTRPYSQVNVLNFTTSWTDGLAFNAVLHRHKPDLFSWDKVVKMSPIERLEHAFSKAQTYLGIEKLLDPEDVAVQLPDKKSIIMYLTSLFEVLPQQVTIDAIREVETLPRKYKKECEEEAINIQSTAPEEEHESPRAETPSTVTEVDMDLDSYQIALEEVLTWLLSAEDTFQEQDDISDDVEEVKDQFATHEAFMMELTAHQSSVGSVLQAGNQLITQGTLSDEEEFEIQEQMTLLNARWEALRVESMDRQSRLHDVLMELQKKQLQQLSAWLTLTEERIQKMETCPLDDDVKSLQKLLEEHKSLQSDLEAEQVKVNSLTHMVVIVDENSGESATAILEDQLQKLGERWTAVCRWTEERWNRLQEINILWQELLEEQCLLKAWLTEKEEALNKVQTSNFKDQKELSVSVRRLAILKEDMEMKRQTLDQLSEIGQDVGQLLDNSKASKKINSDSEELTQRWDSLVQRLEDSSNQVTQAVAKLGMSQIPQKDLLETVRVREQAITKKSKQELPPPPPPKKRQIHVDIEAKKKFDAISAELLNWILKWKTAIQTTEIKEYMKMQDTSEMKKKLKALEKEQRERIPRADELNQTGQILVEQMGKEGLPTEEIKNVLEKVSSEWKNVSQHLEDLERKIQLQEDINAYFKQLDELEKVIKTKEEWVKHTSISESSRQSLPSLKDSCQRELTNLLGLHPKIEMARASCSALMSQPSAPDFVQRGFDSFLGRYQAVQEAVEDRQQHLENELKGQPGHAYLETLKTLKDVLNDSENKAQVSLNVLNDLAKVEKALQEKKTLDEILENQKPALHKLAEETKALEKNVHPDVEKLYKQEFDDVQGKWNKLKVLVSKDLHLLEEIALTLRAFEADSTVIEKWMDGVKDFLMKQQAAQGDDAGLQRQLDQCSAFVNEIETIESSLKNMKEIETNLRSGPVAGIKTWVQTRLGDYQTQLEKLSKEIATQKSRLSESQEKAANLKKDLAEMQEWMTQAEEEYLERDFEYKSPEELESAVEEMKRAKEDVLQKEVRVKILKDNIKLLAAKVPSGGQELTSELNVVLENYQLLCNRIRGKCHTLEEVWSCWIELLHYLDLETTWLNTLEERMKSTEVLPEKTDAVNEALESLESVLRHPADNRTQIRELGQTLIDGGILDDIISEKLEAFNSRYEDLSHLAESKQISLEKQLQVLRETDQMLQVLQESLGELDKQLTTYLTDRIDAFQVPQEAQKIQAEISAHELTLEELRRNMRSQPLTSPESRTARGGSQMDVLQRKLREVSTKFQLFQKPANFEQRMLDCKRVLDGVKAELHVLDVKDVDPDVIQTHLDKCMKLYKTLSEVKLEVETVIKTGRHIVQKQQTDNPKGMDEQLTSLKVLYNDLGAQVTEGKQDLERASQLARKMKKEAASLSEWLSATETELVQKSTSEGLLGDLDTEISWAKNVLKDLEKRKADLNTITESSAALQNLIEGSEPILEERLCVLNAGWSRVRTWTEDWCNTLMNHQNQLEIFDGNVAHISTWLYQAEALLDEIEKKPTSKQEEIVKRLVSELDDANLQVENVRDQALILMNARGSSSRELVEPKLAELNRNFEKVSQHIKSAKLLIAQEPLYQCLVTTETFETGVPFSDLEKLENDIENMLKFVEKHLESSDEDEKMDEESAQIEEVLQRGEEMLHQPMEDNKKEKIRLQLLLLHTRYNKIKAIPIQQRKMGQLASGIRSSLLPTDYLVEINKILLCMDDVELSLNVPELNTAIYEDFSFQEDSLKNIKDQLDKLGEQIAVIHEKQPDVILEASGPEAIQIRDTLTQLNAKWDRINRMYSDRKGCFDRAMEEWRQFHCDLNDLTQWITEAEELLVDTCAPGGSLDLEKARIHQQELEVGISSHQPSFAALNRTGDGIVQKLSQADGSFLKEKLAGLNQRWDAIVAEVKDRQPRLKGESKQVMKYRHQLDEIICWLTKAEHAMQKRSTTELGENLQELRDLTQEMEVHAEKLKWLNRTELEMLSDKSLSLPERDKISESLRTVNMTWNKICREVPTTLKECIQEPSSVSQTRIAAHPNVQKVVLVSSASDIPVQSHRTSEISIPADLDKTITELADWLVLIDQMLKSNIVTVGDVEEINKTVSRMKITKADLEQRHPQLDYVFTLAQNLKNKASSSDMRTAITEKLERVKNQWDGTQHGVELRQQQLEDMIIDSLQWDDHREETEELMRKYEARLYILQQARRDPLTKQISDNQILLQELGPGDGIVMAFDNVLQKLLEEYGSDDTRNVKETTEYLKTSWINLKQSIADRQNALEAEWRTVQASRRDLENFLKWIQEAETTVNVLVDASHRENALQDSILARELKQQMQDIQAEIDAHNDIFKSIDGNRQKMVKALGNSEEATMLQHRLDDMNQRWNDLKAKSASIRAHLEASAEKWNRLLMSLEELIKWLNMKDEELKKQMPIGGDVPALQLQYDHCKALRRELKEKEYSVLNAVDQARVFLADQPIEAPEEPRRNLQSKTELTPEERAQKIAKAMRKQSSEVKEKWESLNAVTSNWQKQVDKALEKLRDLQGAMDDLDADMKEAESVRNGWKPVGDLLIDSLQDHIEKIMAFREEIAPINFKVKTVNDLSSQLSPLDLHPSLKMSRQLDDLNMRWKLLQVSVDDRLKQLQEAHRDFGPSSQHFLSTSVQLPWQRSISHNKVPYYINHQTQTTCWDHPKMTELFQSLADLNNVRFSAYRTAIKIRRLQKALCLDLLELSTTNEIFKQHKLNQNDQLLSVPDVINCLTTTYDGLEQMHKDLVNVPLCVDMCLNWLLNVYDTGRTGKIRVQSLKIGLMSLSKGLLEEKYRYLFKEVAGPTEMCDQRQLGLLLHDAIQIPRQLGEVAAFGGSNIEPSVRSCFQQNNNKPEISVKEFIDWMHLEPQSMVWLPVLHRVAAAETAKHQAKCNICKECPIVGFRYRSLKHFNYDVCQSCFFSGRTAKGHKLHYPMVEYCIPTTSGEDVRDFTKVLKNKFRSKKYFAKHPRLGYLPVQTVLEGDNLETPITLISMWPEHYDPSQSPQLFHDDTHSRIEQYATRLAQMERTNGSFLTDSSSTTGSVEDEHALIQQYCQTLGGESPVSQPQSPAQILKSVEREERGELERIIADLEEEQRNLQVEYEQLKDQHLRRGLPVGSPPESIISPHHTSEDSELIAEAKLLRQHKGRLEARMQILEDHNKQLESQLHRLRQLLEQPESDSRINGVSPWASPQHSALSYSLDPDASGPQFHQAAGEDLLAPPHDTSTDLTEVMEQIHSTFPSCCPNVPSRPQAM
Chain of UniProt Q8IUH5 (Q8IUH5 whole entry, looked up): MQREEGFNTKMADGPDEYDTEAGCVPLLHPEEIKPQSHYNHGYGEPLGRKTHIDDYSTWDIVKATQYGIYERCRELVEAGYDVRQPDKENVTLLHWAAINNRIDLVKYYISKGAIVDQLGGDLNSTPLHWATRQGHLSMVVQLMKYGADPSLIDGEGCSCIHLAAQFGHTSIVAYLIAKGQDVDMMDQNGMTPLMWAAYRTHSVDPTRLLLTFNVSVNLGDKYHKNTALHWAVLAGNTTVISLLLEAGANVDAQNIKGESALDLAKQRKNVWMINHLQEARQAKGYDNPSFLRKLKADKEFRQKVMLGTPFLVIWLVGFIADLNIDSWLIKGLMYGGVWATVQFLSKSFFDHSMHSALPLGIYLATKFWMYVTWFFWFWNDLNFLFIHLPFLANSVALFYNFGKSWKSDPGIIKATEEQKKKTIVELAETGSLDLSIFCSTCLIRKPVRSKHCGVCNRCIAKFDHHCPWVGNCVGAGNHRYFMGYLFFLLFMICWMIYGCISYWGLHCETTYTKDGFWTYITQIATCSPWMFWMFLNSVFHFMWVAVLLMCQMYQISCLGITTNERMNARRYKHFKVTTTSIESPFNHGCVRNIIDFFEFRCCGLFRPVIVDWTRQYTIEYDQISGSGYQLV

As to WIPI2 isoform 6 (UniProt Q9Y4P8), the log2 fold change was 0.092 in test [1], 0.088 in test [2] and -0.073 in test [3].

On to ZKSCAN8 (UniProt Q15776), for which the log2 fold change in test [4] was -0.065; in test [5], -0.026.

As to USP48 isoform 8 (UniProt Q86UV5), the log2 fold change was 0.006 in test [1]; -0.016 in test [2]; 0.015 in test [4]; 0.003 in test [5]; 0.035 in test [3].

In the case of VASN (UniProt Q6EMK4), the log2 fold change in test [5] was -0.017.

With WSB1 (UniProt Q9Y6I7), the values for the log2 fold change in test [5] and in test [3] were 0.036 and -0.036, respectively.

For the target UNC13A (UniProt Q9UPW8), the log2 fold change in test [3] is -0.966.

Take USP8 (UniProt P40818): the log2 fold change is -0.018 in test [1]; 0.016 in test [2]; 0.01 in test [4]; 0.009 in test [5]; 0.036 in test [3].

As for UTRN isoform 2 (UniProt P46939), the log2 fold change in test [1] was 0.026; in test [2] it was 0.037; in test [3], 0.062.

Turning to ZDHHC17 (UniProt Q8IUH5), the log2 fold change in test [4] was 0.057; in test [5], -0.181; in test [3] it was -0.578.

For the origin of these results see the supplement of paper PMC10849652.
